In PubChem BioAssay (NCI):
The panel holds about 83,000 compounds, 20% with a hit somewhere; the sample as a whole holds those more often.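 Percent growth is the endpoint: 0 to 100 indicates growth inhibition (40 means 60% inhibition), 0 means no net growth, and negative values indicate cell death.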 Active and inactive are the calls of the source. Rule for the calls: active = growth percent below 10; inactive = the rest.

Key:
Test in all cases: NCI-60 one-dose screen, 48 h (100 = growth as untreated, 0 = no growth, -100 = all killed)
Settings in all cases: 10 µM unless noted
SK-MEL-2 melanoma = tested on: SK-MEL-2 melanoma
EKVX NSCLC = tested on: EKVX NSCLC
SN12C renal = tested on: SN12C renal
UO-31 renal = tested on: UO-31 renal
TK-10 renal = tested on: TK-10 renal
ACHN renal = tested on: ACHN renal
CAKI-1 renal = tested on: CAKI-1 renal
A498 renal = tested on: A498 renal
CCRF-CEM leukemia = tested on: CCRF-CEM leukemia
MOLT-4 leukemia = tested on: MOLT-4 leukemia

Measured: growth

O=C(Nc1cc(Cl)ccc1O)c1cccc(Nc2ccnc(C(F)(F)F)c2)c1
inactive: SK-MEL-2 melanoma 56.2% | SN12C renal 35% | UO-31 renal 25.5% | TK-10 renal 46.6% | ACHN renal 27.2% | A498 renal 45.3%
active: EKVX NSCLC 9.67% | CAKI-1 renal -2.35% | CCRF-CEM leukemia 8.35% | MOLT-4 leukemia -41.2%

COc1ccccc1C(=O)Nc1cccc(NC(=O)c2ccoc2C)c1
inactive: SK-MEL-2 melanoma 10.3% | EKVX NSCLC 71% | SN12C renal 43.3% | UO-31 renal 49.6% | TK-10 renal 44.7% | ACHN renal 52.1% | CAKI-1 renal 40.6% | A498 renal 47.1% | CCRF-CEM leukemia 10.9% | MOLT-4 leukemia 25%

Cn1c(=O)c2[nH]c(SCC(=O)Nc3ccc(C(=O)/C=C/c4ccccc4Cl)cc3)nc2n(C)c1=O
inactive: SK-MEL-2 melanoma 126% | EKVX NSCLC 87.9% | SN12C renal 97.7% | UO-31 renal 92.7% | TK-10 renal 104% | ACHN renal 99% | CAKI-1 renal 98.1% | A498 renal 85.6% | CCRF-CEM leukemia 79.5% | MOLT-4 leukemia 87.4%

CCc1ccc(CCC(=O)Nc2ncc(Cc3ccccc3)s2)o1
inactive: SK-MEL-2 melanoma 44.4% | EKVX NSCLC 36.1% | SN12C renal 42.3% | UO-31 renal 40.3% | TK-10 renal 63.1% | ACHN renal 44.4% | CAKI-1 renal 33.3% | A498 renal 22.9% | CCRF-CEM leukemia 19% | MOLT-4 leukemia 22.2%

O=c1c2c3c(sc2n2c(-c4cc(-c5ccccc5)no4)nnc2n1Cc1ccccc1)CCCC3
active: UO-31 renal -41.9% | CAKI-1 renal -67.8%
inactive: SK-MEL-2 melanoma 119% | EKVX NSCLC 80% | SN12C renal 90.8% | TK-10 renal 120% | ACHN renal 95.4% | A498 renal 82.2% | CCRF-CEM leukemia 34.8% | MOLT-4 leukemia 55%

COc1cccc(/C=C/C(=O)c2cc3c(N)c(C(=O)Nc4cccc5ccccc45)sc3nc2C)c1
inactive: SK-MEL-2 melanoma 24.2% | EKVX NSCLC 39.9% | UO-31 renal 16.9% | TK-10 renal 32% | ACHN renal 35% | CAKI-1 renal 17.2% | MOLT-4 leukemia 16.8%
active: SN12C renal -27.9% | A498 renal 4.07% | CCRF-CEM leukemia 7.04%

COc1ccc(/C=C/C(=O)c2ccc(NC(=O)CSc3nc4c([nH]3)c(=O)n(C)c(=O)n4C)cc2)cc1OC
inactive: SK-MEL-2 melanoma 110% | EKVX NSCLC 88.5% | SN12C renal 85.3% | UO-31 renal 90.8% | TK-10 renal 97.9% | ACHN renal 94.4% | CAKI-1 renal 84.7% | A498 renal 71.7% | CCRF-CEM leukemia 66% | MOLT-4 leukemia 72.4%

Cc1ccc(-c2csc(NC(=O)c3ccccc3CN3C(=O)c4ccccc4C3=O)n2)cc1
inactive: SK-MEL-2 melanoma 97.3% | EKVX NSCLC 93.6% | SN12C renal 94.5% | UO-31 renal 85.9% | TK-10 renal 94.4% | ACHN renal 108% | CAKI-1 renal 86.6% | A498 renal 99.8% | CCRF-CEM leukemia 102% | MOLT-4 leukemia 93.4%

O=C1/C(=C2\SC(=S)N(C3CC3)C2=O)SC(=S)N1C1CC1
inactive: SK-MEL-2 melanoma 102% | EKVX NSCLC 95.9% | SN12C renal 92.5% | UO-31 renal 77.4% | TK-10 renal 108% | ACHN renal 97% | CAKI-1 renal 91.3% | A498 renal 106% | CCRF-CEM leukemia 105% | MOLT-4 leukemia 103%

CCCCNC(=O)c1cc([N+](=O)[O-])cc(C2CCCCC2)c1O
inactive: SK-MEL-2 melanoma 19.5% | EKVX NSCLC 33.6% | SN12C renal 31.9% | UO-31 renal 24.8% | TK-10 renal 49.1% | ACHN renal 61.5% | CAKI-1 renal 35.3% | A498 renal 21.5% | CCRF-CEM leukemia 36.5% | MOLT-4 leukemia 27.1%

Cc1nc2c(=O)nc3s/c(=C\c4ccco4)c(=O)n3c2nc1C
inactive: SK-MEL-2 melanoma 109% | EKVX NSCLC 91.8% | SN12C renal 97.8% | UO-31 renal 73.1% | TK-10 renal 92.9% | ACHN renal 99.2% | CAKI-1 renal 88.4% | A498 renal 50.9% | CCRF-CEM leukemia 108% | MOLT-4 leukemia 106%

C=Cc1cnc(Nc2ccc(OC)cc2)nc1NCCCNC(=O)C1CCC1
inactive: SK-MEL-2 melanoma 87% | EKVX NSCLC 56.8% | SN12C renal 20.6% | UO-31 renal 10.2% | TK-10 renal 26% | ACHN renal 41.5% | CAKI-1 renal 14.4% | A498 renal 47.3% | CCRF-CEM leukemia 28% | MOLT-4 leukemia 24%

C=C1C(=O)O[C@H]2[C@H]1CC/C(Cn1cc(CCC)nn1)=C\CC[C@@]1(C)O[C@@H]21
active: UO-31 renal 0.946% | TK-10 renal -15.9% | ACHN renal -0.504% | CAKI-1 renal 5.35% | CCRF-CEM leukemia -27.4% | MOLT-4 leukemia -1.09%
inactive: SK-MEL-2 melanoma 44.7% | EKVX NSCLC 77.4% | SN12C renal 23.1% | A498 renal 39%

CN(Cc1cnc2nc(N)nc(N)c2n1)c1ccc(C(=O)NC(CCC(=O)O)C(=O)O)cc1Br (stereo not given)
inactive: SK-MEL-2 melanoma 67.4% | EKVX NSCLC 67.6% | SN12C renal 26% | UO-31 renal 38.8% | TK-10 renal 50.4% | ACHN renal 15.8% | CAKI-1 renal 19% | A498 renal 76.4% | CCRF-CEM leukemia 37.9% | MOLT-4 leukemia 30.5%

O=C(NCc1cccc(CNC(=O)Nc2nc3ccccc3[nH]2)c1)Nc1nc2ccccc2[nH]1
active: SK-MEL-2 melanoma -11.8% | SN12C renal -52.2% | TK-10 renal -32.7% | A498 renal -31% | MOLT-4 leukemia -16.1%
inactive: EKVX NSCLC 11% | UO-31 renal 62.6% | ACHN renal 70.2% | CAKI-1 renal 31.6% | CCRF-CEM leukemia 30.3%

CN1C(=O)/C(=C2\SC(=Nc3ccccc3)N(Nc3ccccc3)C2=O)c2ccccc21
inactive: SK-MEL-2 melanoma 108% | EKVX NSCLC 101% | SN12C renal 97.8% | UO-31 renal 61.4% | TK-10 renal 148% | ACHN renal 95.3% | CAKI-1 renal 74.2% | A498 renal 103% | CCRF-CEM leukemia 103% | MOLT-4 leukemia 101%

CCOC(=O)/C=C1\S/C(=N\Nc2cc(=O)[nH]c3ccccc23)N(c2ccccc2)C1=O
inactive: SK-MEL-2 melanoma 110% | EKVX NSCLC 104% | SN12C renal 98.9% | UO-31 renal 77.6% | TK-10 renal 117% | ACHN renal 102% | CAKI-1 renal 92.8% | A498 renal 125% | CCRF-CEM leukemia 101% | MOLT-4 leukemia 103%

COc1cc2nc3sc(C(=O)Nc4ccc(C(=O)OC(C)C)cc4)c(C(=O)Nc4ccc(Cl)cc4C)n3c(=O)c2cc1OC
inactive: SK-MEL-2 melanoma 110% | EKVX NSCLC 77.2% | SN12C renal 102% | ACHN renal 97% | CAKI-1 renal 42.7% | A498 renal 56.7% | CCRF-CEM leukemia 23.6% | MOLT-4 leukemia 52.8%
active: UO-31 renal -5.58% | TK-10 renal 6.58%

COc1ccc2cc(-c3ccnc4c(N=Nc5ccc(Cl)cc5)c(N)nn34)ccc2c1
inactive: SK-MEL-2 melanoma 118% | EKVX NSCLC 114% | SN12C renal 100% | UO-31 renal 77.7% | TK-10 renal 102% | ACHN renal 100% | CAKI-1 renal 92.2% | A498 renal 97.2% | CCRF-CEM leukemia 91.6% | MOLT-4 leukemia 100%

Cc1ccccc1Nc1cc(O)c2c(=O)cc(-c3ccccc3)oc2c1
inactive: SK-MEL-2 melanoma 65.7% | EKVX NSCLC 35.5% | SN12C renal 31.8% | UO-31 renal 42.3% | TK-10 renal 110% | ACHN renal 34.5% | CAKI-1 renal 39% | A498 renal 31.3% | CCRF-CEM leukemia 29.5% | MOLT-4 leukemia 25.8%

COc1ccc(N2CCC(=S)NC2=S)cc1
inactive: SK-MEL-2 melanoma 115% | EKVX NSCLC 104% | SN12C renal 98% | UO-31 renal 84.3% | TK-10 renal 96% | ACHN renal 104% | CAKI-1 renal 85% | A498 renal 108% | CCRF-CEM leukemia 102% | MOLT-4 leukemia 98.9%

O=[N+]([O-])c1ccc(-c2cn3nc(-c4c[nH]c5ccccc45)sc3n2)cc1
inactive: SK-MEL-2 melanoma 109% | EKVX NSCLC 91.2% | SN12C renal 91.9% | UO-31 renal 72.8% | TK-10 renal 102% | ACHN renal 96.8% | CAKI-1 renal 91% | A498 renal 85.9% | CCRF-CEM leukemia 90.2% | MOLT-4 leukemia 88.6%

CCCn1cnc2c(c1=N)C(c1ccc(F)cc1)c1sc3c(F)cccc3c1O2 (stereo not given)
inactive: SK-MEL-2 melanoma 45.8% | EKVX NSCLC 76.5% | SN12C renal 58.6% | UO-31 renal 53.9% | TK-10 renal 80.3% | ACHN renal 56.8% | CAKI-1 renal 30.6% | A498 renal 51.1% | CCRF-CEM leukemia 20.4% | MOLT-4 leukemia 43.8%

CC(C)N1C(=O)/C(=c2\sc3n(c2=O)C2C(NN=3)N(C)C(=O)N2C)c2ccccc21 (stereo not given)
inactive: SK-MEL-2 melanoma 73.5% | EKVX NSCLC 88.8% | SN12C renal 81.7% | UO-31 renal 52.7% | TK-10 renal 94.5% | ACHN renal 59.2% | CAKI-1 renal 28.6% | A498 renal 23.8% | CCRF-CEM leukemia 69.8% | MOLT-4 leukemia 71.5%

CCOC(=O)C(=Cc1ccc(-c2ccccc2)cc1)C(=O)OCC
active: CCRF-CEM leukemia 1.19% | MOLT-4 leukemia -3.57%
inactive: SK-MEL-2 melanoma 51.8% | EKVX NSCLC 95% | SN12C renal 67.3% | UO-31 renal 55.4% | TK-10 renal 66% | ACHN renal 34% | CAKI-1 renal 85.6% | A498 renal 108%

O=C1NC(=O)/C(=C/c2c(-c3ccccc3)nc3sc(COc4ccccc4)nn23)S1
inactive: SK-MEL-2 melanoma 92.1% | EKVX NSCLC 91.9% | SN12C renal 102% | UO-31 renal 84.7% | TK-10 renal 108% | ACHN renal 98.3% | CAKI-1 renal 98% | A498 renal 78.7% | CCRF-CEM leukemia 98.3% | MOLT-4 leukemia 96.1%
